Among the data in PubChem BioAssay (NCI) are growth values, retold here.

About 83,000 compounds went through this panel and 20% of them were active in at least one assay; those are over-represented in the sample as a whole.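 For each line, cells grew in 96-well plates with the test compound present at a single concentration for 48 hours.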 Active and inactive are the calls of the source.

This assay deals with SK-MEL-28 melanoma. In words: NCI-60 one-dose screen, 48 h (100 = growth as untreated, 0 = no growth, -100 = all killed). The conditions noted are these: 10 µM unless noted. As to the method:
Growth inhibition of the SK-MEL-28 human tumor cell line is measured as a screen for anti-cancer activity. Cells are grown in 96 well plates and exposed to the test compound for 48 hours. Compounds are tested at a single concentration, which is 10^-5 M for most compounds. The reported endpoint is percent growth (GI% or GIPRCNT), where numbers from 0 - 100% represent growth inhibition, and numbers from -100% - 0 represent cell death. For example, a value of 40 represents 60% growth inhibition. A value of 0 means no net growth occurred over the course of the experiment. A value of -40 indicates 40% of cells at the beginning of the experiment died by the end of the experiment. A value of -100 means all cells are dead at the end of the experiment.
NCI-60 Human Tumor Cell Lines Screen was performed using the standard one-dose NCI protocol, which is described in more detail at https://dtp.cancer.gov/discovery_development/nci-60/default.htm.
Compounds with GIPRCNT values below 10 were considered active. Activity score was based on GIPRCNT using the following formula: […]
Score is 0 for GIPRCNT values of 100 or above, 50 for GIPRCNT values of 0, and 100 for GIPRCNT values of -100.
Regarding `CCN1CCN(c2nc(NNC(=O)c3ccccc3)nc(N3CCN(C(c4ccccc4)c4ccccc4)CC3)n2)CC1`, the growth is 82.9% (inactive).
Take `Fc1ccc(Nc2nc(NCCNc3ccnc4cc(Cl)ccc34)nc(N3CCOCC3)n2)cc1`: the growth was -98.5% (active).
To `COc1ccc(C2=C(c3cc(OC)c(OC)c(OC)c3)C(=O)CC2)cc1` belongs 47.7% (inactive); to `C=C1CCC2C3(C)COC(C)(C)OC3CCC2(C)C1C/C=C1/C(=O)OCC1Oc1ccccc1OC` (stereo not given), 101% (inactive); to `O=C(NCCCNc1nccc(-n2ccc3cccnc32)n1)c1c(F)cccc1F`, 111% (inactive).
To `NC(=O)c1c(NC(=S)Nc2ccc(OC(F)(F)F)cc2)sc2c1CCC1(C2)OCCO1` belongs 104% (inactive).
Turning to `COc1ccc(/C=C(\C#N)c2cc(OC)c3c(c2)OCO3)cc1`, the growth is 67.8% (inactive).
To `COc1ccc(NC(=O)CSc2nc(-c3ccc(OC)c(OC)c3)cc(-c3cc(OC)c(OC)c(OC)c3)n2)cc1` belongs 108% (inactive); to `O=[N+]([O-])c1cnc(Sc2ccncn2)s1`, -61% (active).
Next, `Cc1[nH]c2ccc(F)cc2c1CCNC(=O)C1CCN(C(=O)c2ccccc2)C1` (stereo not given): 95.1% [25 µM] (inactive).
Next, `COc1cc(-c2nc(-c3nc4ccc(Cl)cc4[nH]3)cc3c2[nH]c2ccccc23)cc(OC)c1OC`: 99.8% (inactive); `CCN(CC)CCCNc1nccc2ccc(Cl)cc12`: 117% (inactive); `COc1ccc(/C=C2\Oc3cc(OCCCN4CCCC4)ccc3C2=O)c(OC)c1`: 105% (inactive).
With `COc1ccc(C(=O)c2cc(OC)c(OC)c(OC)c2OC)cc1O`, the growth is 45.6% (inactive).
Turning to `CCN(CC)c1ccc2[nH]c3c(C(N)=O)cc(=O)c(=O)c=3oc2c1`, the growth was 13.2% (inactive).
As for `COc1ccc(C(=O)NC(=O)Nc2cc3c(cc2F)/C(=C/c2[nH]c(C)c(CCC(=O)O)c2C)C(=O)N3)c(F)c1`, the growth was 44.4% (inactive).
As to `CCN(CC)CCOC(=O)C(c1ccccc1)(c1ccccc1)C(C)C`, the growth is 106% (inactive).
To `COc1cc(/C=C/C(=O)c2c(C)nc3ccccc3c2C)ccc1OCCCCOc1cc2c(cc1OC)C(=O)N1CCC[C@H]1C=N2` belongs -85.5% (active).
As for `C/C=C/C1=CN2C(=O)c3cc(OC4OC(C)C(NC)C(C)(O)C4O)c(C)cc3N=C[C@@H]2C1` (stereo not given in full), the growth is -24.2% (active).
To `N[C@@H]1CCN(C(=O)c2cc3cc(Cl)c(F)c(F)c3[nH]2)C1` belongs 105% (inactive); to `COc1ccc(-n2c(=S)sc3c(Cl)nc(C)nc32)c(OC)c1`, -3.3% (active).
To `O=C(Nc1cccc(-n2cc(-c3ccncc3)c(-c3ccc(Cl)c(O)c3)n2)c1)c1ccc(N2CCOCC2)c(C(F)(F)F)c1` belongs 1.14% (active); to `O=C(NCc1cn(Cc2cccc(Oc3ccccc3)c2)nn1)c1cccnc1Nc1ccc(F)cc1`, 72.4% (inactive); to `O=c1cc(Cc2ccc([N+](=O)[O-])cc2)[nH]c(=O)[nH]1`, 114% (inactive).
Next, `O=C1CS/C(=N\Nc2cc(=O)[nH]c3ccccc23)N1c1ccccc1`: 111% (inactive); `COc1ccc2c(c1)OC1=C(C(=O)OC1)C2c1cc(OC)c2c(c1)OCO2` (stereo not given): 64.4% (inactive).
With `O=C(NNC(=O)N1c2ccccc2C=Cc2ccccc21)c1ccccc1`, the growth was 102% (inactive).
Next, `CCOC(=O)c1cc(C(=O)c2cc(OC)c(OC)c(OC)c2)n2c1ccc1ccccc12`: 55.9% (inactive).
Next, `CC(C)(C)N1CCC1C(N)=O` (stereo not given): 114% (inactive).
With `S=c1[nH]nc(-c2cc3ccc2CCc2ccc(cc2)CC3)n1-c1ccccc1`, the growth is 98.8% (inactive).
With `Brc1ccc(-c2[nH]ncc2-c2c[nH]c3ccccc23)cc1`, the growth is 107% (inactive).
To `O=S(=O)(NCCNc1nccc(-c2c(-c3cccc(O)c3)nc3sccn23)n1)c1ccc(F)cc1` belongs 43.5% (inactive).
To `COc1ccc(Nc2ncccc2C(=O)NCc2cn(Cc3cccc(Oc4ccccc4)c3)nn2)cc1` belongs 63.3% (inactive).
Take `NC(=N\N=C/c1ccc(O)cc1)/C(N)=N\N=C/c1ccc(O)cc1`: the growth is 88.2% (inactive).
As for `NC(=O)CCCN1C/C(=C\c2ccccc2)C(=O)c2ccccc21`, the growth is 95.7% (inactive).
Regarding `Nc1cc2c(cc1C(=O)c1cccc(F)c1)OCCO2`, the growth was 105% (inactive).
On to `COC(=O)C(Sc1ccc(Cl)cc1)C1SC(=S)N(Cc2ccccc2)C1=O` (stereo not given), for which the growth was 109% (inactive).
Turning to `COc1cc(C2CC(c3ccc4c(c3)OCO4)=NN2C=O)cc(OC)c1OC` (stereo not given), the growth is 50.6% (inactive).
Next, `Cc1ccc(-c2cc3nc(C(Cl)Cl)nc(-c4ccccc4C)n3n2)cc1`: 89.1% (inactive).
Next, `Nc1ccc(C(=O)CSc2nc3ccccc3[nH]2)cc1`: 116% (inactive).
